Holding throughout (assay): MAPPIT interaction score (arbitrary units); higher = stronger binary interaction signal, active = hit call of the paper
For assay [1], the target named is Nup62. The following applies: MAPPIT configuration: N-N; pair source set: Finley_Y2H.
Assay [2] addresses PHDP. The following applies: MAPPIT configuration: N-N; pair source set: Curagen_low_conf.
The target in assay [3] is Not3. The following applies: MAPPIT configuration: N-N; pair source set: Finley_Y2H.
Assay [4] deals with Nup107. The following applies: MAPPIT configuration: N-C; pair source set: screen_4.
Assay [5] has as its target dgt6. The following applies: pair source set: Lit-BM-16.
For assay [6], the target named is Nacalpha. The following applies: MAPPIT configuration: N-N; pair source set: DPIM.
The target in assay [7] is Osi8. The following applies: MAPPIT configuration: N-C; pair source set: RRS.
Assay [8] addresses Nedd4. The following applies: pair source set: Lit-BM-16.

A number with no mark means an inactive call.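 Rule for the calls: active = MAPPIT score above the 99th percentile of random reference set scores in the same batch; inactive = at or below it.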
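Note: HEK293T cells with Epo stimulation, STAT-responsive firefly luciferase reporter, fold induction versus unstimulated cells divided by the larger fold induction of two negative controls lacking either bait or prey.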

B1: Nup54 (protein)
chain: MSFFGSNTSLGATSTPAKTTGGLFGSPFGGTAATSQPAPAFGAQATSTPAFGAQPATSAFGAGSAFGATAAAPAFGAATGTSAFGGSAFGSTPAFGAATTTTAGTGLGGGGFGGFGAAPATSQAGLFGAPATSAAPPAFSGFGQQAAASTAPASGFSGFGTTTTSAPAFGGFGTSQSTGFGGGAFGSTFGKPANTTVTPGFGGFGGTSFMLGQPQQQPAPISADEAFAQSILNVSIFGDERDKIVAKWNYLQATWGTGKMFYSQSAAPVDITPENVMCRFKAIGYSRMPGKDNKLGLVALNFCRELSAVKPHQQQVIQTLHSLFGSKPNMLVHIDSIKELENKKCQIVIYVEEKLQHAPNESKRILATELSNYLNQATLKPQLNNLGVVEALALVLPDEDQLREYLENPPRGVDPRMWRQANSDNPDPTLYIPVPMVGFNDLKWRVKCQEQETDTHALYIKKVESELTELKKRHATATAKILEHKRKLAELSHRILRIIVKQECTRKVGTSLTPEEEALRTKLQNMLAVVSAPTQFKGRLSELLSQMRMQRNQFAANGGAEYALDKEAEDEMKTFLTMQQRAMEVLSDTVNKDLRALDVIIKGLPELRQS
Take B1: the MAPPIT interaction score was 5.79 (active) in assay [1] and -0.274 in assay [2].

B2: Rga (protein)
chain: MANLNFQQPPRSIANAALAGRTTGGFGGSSLAGHVTPTSGMFQTDFANSYPGTANYGQAPQQQQQQQQQPQLSPNRNAQLSVGGPAISSGNRNANLFGQRQFVERRAMQGLGSGPMSNMGNFMQTGRGGYGTGGGGGGPLNNFHVFGGGGGSDTSTPALLDPTEFPSLTNARGQNDQTLPQSNPLQPPGSKPYGNFFTSFGMVKQPTSEQSEFTMSNEDFPALPGTQNSDGTTNAVGSVAGTGGSGGASTENHLDGTEKPMNSIVVSGSASGSSGSNVGVVGGNGLGAVGSGIGGLAVGGGGGAGSSGGGGVGGNAASGVVGGSHVGLVGSNSGIGGVNSVPNSNAMMGVGGGLGSGSGSSGSGAGGEHLNDNSSNDKLVKSGVQTSPDGKVTNIPATMVNNQFGMVGLLTFIRAAETDPNLVTLSLGTDLTGLGLNLNSQESLHTTFAGPFVAQPCRAQDVEFNVPPEYLINFAIRDKLTAPVLKKLQEDLLFFLFYTNIGDMMQLMAAAELHSREWRYHVEEKIWITRIPGIDQYEKNGTKERGTFYYFDAQSWKRLSKVFQIDPEKLDKCPNISAFMNGQSV
B2: the MAPPIT interaction score in assay [3] was 0.172.

B3: dgt4 (protein)
chain: METPPTPTTTTPPSLTTEGTMDDIQYLLHLEAMRRFQEDSRNVKRQVEEQVRIWLDAKCEYQRDFGRLARLLKCGALQAAVDAHRVSDVNQVDQAAKDIASLRSKLGSDLRPAILDSNDVKQCLEHLNTTHKPRLNLCRQQREFAQNQEALRSLRTAVDGLENGMEMGMIQAMDRLVEDLLPPRETNN
In the case of B3, the MAPPIT interaction score is 1.57 in assay [4], 1.64 in assay [5] (MAPPIT configuration: N-C) and 4.36 (active) in assay [5] (MAPPIT configuration: N-N).

B4: eIF3j (protein)
chain: MADDWESAADSEVVIRPTAAASVNKWEGEDEDEDIKDSWEDEEEKKDEEKPTKTEAPAKPKPNKALKAKLEQQALLEEEAEAKRLANLSPAEKLAEKLRLQKIQEASDLKHAQEAFGVTSTCGGLDAFNPETKEEFKEFGATLSWKVGQFRESEHFPQFVEDLVRSLCVNLSAADIKKVKMNVEILHSEKLKLEKANAKKPAGKGKGKVTLRTENDDIDGYQKYGNDFTEDYDDFM
Turning to B4, the MAPPIT interaction score in assay [6] is 0.261.

B5: cid (protein)
chain: MPRHSRAKRAPRPSANNSKSPNDDDTAFRSPEPEDGTDYGLEFTTSQLTLQDNNRRSSTLRRDAGRRQPAARDSSTSGEEEDQENRYPTTRSPQTRRMTVQQESKTRAAGPVAAQNQTRRRKAANPMSRAKRMDREIRRLQHHPGTLIPKLPFSRLVREFIVKYSDDEPLRVTEGALLAMQESCEMYLTQRLADSYMLTKHRNRVTLEVRDMALMAYICDRGRQF
For the molecule B5, the MAPPIT interaction score in assay [7] was -0.541.

B6: comm (protein)
chain: MISTTDYPTVETTTTAEELYAEYISAPASSMSPAAIAEHLQQNQITFEIPSAHDLRHIDALNSFNALLQRIGNAAVSYDPAPPSGWSPDGSISTEQLSKSVVLDLADLRDRSEESGESSWWSQIFGDADMHVIINYLWIGVVSSLVILSLVFILFSCYFYRKFRTWKKCNKDIRAQIHAASDSYSSHLVGCDASRLLLHQQMQHPHHRSSEAGFYQIESPPCYTIATGLPSYDEALHHQPRHFAYGMKFVYPSLAAVHHHHHCISNWEKQEPLNKLQKCKLSAAAAVEEDKADSSSSTSASASPSSSESSNLATATPAICINMPSGRQDEEVDNSDSDSAIAVAVAVAQSLQPAAPADDDCASLVVVVAA
Regarding B6, the results for the MAPPIT interaction score in assay [8] (MAPPIT configuration: N-C) and in assay [8] (MAPPIT configuration: N-N) were 1.86 and -0.264, respectively.
